Screening results deposited in PubChem by National Center for Advancing Translational Sciences (NCATS).
Sm TGR inh = blocks Schistosoma mansoni thioredoxin glutathione reductase; Q962Y6; purified TGR, DTNB reduction, TNB absorbance 405 nm; Potency, µM (top dose mostly 114 µM), for inactives: at the highest dose activity change, negative = inhibition, actives largely listed as inhibitors; 3% of 360,000 active; AID 485364; also: % is scaled to controls: 0 for no effect and ±100 for the full control effect; nearly all actives have a fitted effect of over 60% in size
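First, TGR (20 nM dispensed) and NADPH were mixed with compound. Second, a 15 min room-temperature incubation followed. Third, further NADPH and then DTNB were added to start the reaction. Finally, TNB absorbance was monitored kinetically.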
RE007 growth inh = less growth of the S. pombe RE007 Vpr strain | S. pombe RE007 Vpr strain, BacTiter-Glo ATP luminescence, 24 h | Potency, µM (highest dose often 92.2 µM), without a hit: at the top dose activity change, negative = less growth, actives largely listed as inhibitors | 0.21% of 360,000 active | AID 651644; active = well fitted falling curve with a large enough effect; inconclusive = small, poorly fitted or top-dose-only effect; inactive = no such curve, though single readings can be large or run the other way; also: % is scaled to controls: 0 for no effect and ±100 for the full control effect; nearly all actives have a fitted effect of over 50% in size
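Fission yeast RE007 carrying one integrated HIV-1 vpr copy, seeded at OD 0.01 in PMG+AL medium with 23 nL pinned compound. Grown 24 h at 30 degrees; viability read by BacTiter-Glo luminescence after 5 min.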
TbPYK inhibitor = T. brucei pyruvate kinase inhibition; Potency, µM (titrated, usually from 76.8 µM), for inactives: at the top dose activity, negative = inhibition, actives largely listed as inhibitors; TbPYK enzyme, Kinase-Glo Plus ATP luminescence, 45 min; 0.12% of 410,000 active; Q57TT1; AID 624173; also: % is scaled to controls: 0 for no effect and ±100 for the full control effect; nearly all actives have a fitted effect of over 50% in size
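Luminescent Kinase-Glo Plus end-point after 45 min room-temperature reaction of T. brucei pyruvate kinase started with 130 uM ADP (final). Buffer TEA 50 mM pH 7.2 with KCl, MgCl2, BSA, Tween-20; titration-based qHTS with fitted concentration-effect curves.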
AmpC no deterg = blocks E. coli AmpC beta-lactamase in detergent-free assay; Potency, µM (series often up to 57.1 µM), for the others: at the highest dose activity change, negative = inhibition, hits mostly inhibitors; AmpC nitrocefin hydrolysis, absorbance 480 nm, 0.0001% Triton; 0.52% of 330,000 active;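 also: plate controls were no compound for no effect and no enzyme for full effect; nearly all actives have a fitted effect of over 20% in size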
Target sequence (P00811 whole entry, looked up): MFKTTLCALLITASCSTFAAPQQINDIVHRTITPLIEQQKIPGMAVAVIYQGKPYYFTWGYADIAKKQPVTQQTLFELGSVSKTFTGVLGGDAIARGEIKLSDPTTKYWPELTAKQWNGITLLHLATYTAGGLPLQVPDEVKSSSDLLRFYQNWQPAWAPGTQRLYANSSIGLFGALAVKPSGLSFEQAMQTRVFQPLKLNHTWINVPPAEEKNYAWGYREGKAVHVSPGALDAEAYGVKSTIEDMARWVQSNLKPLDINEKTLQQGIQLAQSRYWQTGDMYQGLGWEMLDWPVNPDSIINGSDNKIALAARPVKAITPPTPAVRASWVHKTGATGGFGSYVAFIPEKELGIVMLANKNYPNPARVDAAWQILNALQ
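AmpC (5.3 nM in the dispensed reagent) in 20 mM phosphate pH 7.0 with 0.01% (detergent screen) or 0.0001% Triton X-100 was preincubated with compounds for 15 min at room temperature. Nitrocefin was then added from an 800 uM solution, and hydrolysis was followed at 480 nm.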
SARS PLpro yeast = inhibitors of SARS-CoV papain-like protease in yeast. AID 485353. S. cerevisiae expressing SARS-CoV PLpro, growth rescue. Potency, µM (highest dose often 32.9 µM), without a hit: at the highest dose activity, positive = growth rescue, most hits filed as activators. 0.19% of 330,000 active; calls by dose curve; also: 0% is about no effect; nearly all actives have a fitted effect of over 55% in size
AmpC inh detg = blocks E. coli AmpC beta-lactamase in detergent assay. 0.041% of 370,000 active. Potency, µM (titrated, usually from 114 µM), inactives show at the top dose activity change, negative = inhibition, hits mostly inhibitors. P00811. AmpC hydrolysis of nitrocefin, absorbance 480 nm, 0.01% Triton;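 also: 0% = no-compound wells and -100% = no-enzyme wells; nearly all actives have a fitted effect of over 25% in size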
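AmpC (5.3 nM in the dispensed reagent) in 20 mM phosphate pH 7.0 with 0.01% (detergent screen) or 0.0001% Triton X-100 was preincubated with compounds for 15 min at room temperature. Nitrocefin was then added from an 800 uM solution, and hydrolysis was followed at 480 nm.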
* hit, by the source's call; u = inconclusive; x = not tested or not shown; [ ] = another dose, or the depositor's remark. Hits are enriched below; roughly 3.3% of the tested compounds scored in any of these assays. Unless noted, calls follow the shape of the dose curve; as a rule, active = well fitted curve in the direction sought with a large enough effect; inconclusive = small, poorly fitted or top-dose-only effect, or another doubt; inactive = no such curve, though single readings can be large; an effect the other way counts as inactive or inconclusive. Potency is read from the fitted curve at half-maximal effect.

SMILES	Sm TGR inh	RE007 growth inh	TbPYK inhibitor	AmpC no deterg	SARS PLpro yeast	AmpC inh detg
CN(CCO)c1cc(N2CCC3(CC2)OCCO3)c2nonc2c1[N+](=O)[O-]	28µM*	3%	u	-20%	3%	-8%
Cc1ccc(N2C(=O)C(CC(=O)Nc3cccc(F)c3)N(C3CC3)C2=O)cc1 (stereo not drawn)	50µM*	6%	2%	-11%	0%	2%
COc1cc(OC)cc(C(=O)Nc2cc(-c3nc4cccnc4s3)ccc2C)c1	-3%	x	0%	x	x	3%
C=CCOc1cccc(C2C(C(=O)c3ccco3)=C(O)C(=O)N2Cc2ccncc2)c1 (stereo not drawn)	45µM*	3%	2%	-10%	4%	-14%
COC(=O)CCC(=O)OC1(C)C(=O)C2=CN(CCCCO)C(c3ccc(OC)cc3)=CC2=C(Br)C1=O (stereo not drawn)	45µM*	x	x	168%	-5%	-16%
O=C1NCCN(Cc2cccc(Oc3ccccc3)c2)C1CC(=O)N1CCCCC1 (stereo not drawn)	u	-3%	-1%	126%	-1%	-7%
CCN(CC)CCNC(=O)Cn1ncc2c([nH]c3ccccc32)c1=O	4%	x	-2%	x	x	6%
COc1cccc(-c2nc(CS(=O)(=O)CC(=O)Nc3cccc(C)c3C)c(C)o2)c1	u	6%	-1%	45µM*	-13%	u
CCN(CC)c1ccc(NS(=O)(=O)c2cc3[nH]c(=O)c(=O)[nH]c3cc2C)c(C)c1	35µM*	x	-26%	x	x	12%
Cc1ccc(C(=O)OCC(=O)NCc2ccccc2)cc1S(=O)(=O)N1CCCCC1	-8%	2%	-6%	-22%	1%	0%
CCCCCC[C@@H](O)C/C=C\CCCCCCCC(=O)O	x	x	3%	x	x	x
COc1ccccc1C(=O)NCCC(=O)N(Cc1ccco1)Cc1cccs1	u	12%	1%	-1%	0%	-8%
Cc1c([N+](=O)[O-])cc(N2C(=O)C=CC2=O)cc1[N+](=O)[O-]	x	-16%	25µM*	x	x	x
CCC(N)CCc1c[nH]c2ccccc12 (stereo not drawn)	x	x	-9%[157 µM]	x	x	x
COc1ccc(-n2c(=O)c3sc4ccccc4c3n(Cc3ccccc3)c2=O)cc1	-8%	x	1%	x	x	2%
O=C1/C(=C\c2ccc(O)cc2)SC(=S)N1c1cccnc1	-10%	11%	-1%	-7%	0%	-13%
O=C(COC(=O)/C=C/c1ccco1)Nc1cccc([N+](=O)[O-])c1	-5%	x	-12%	-8%	25%	-3%
O=C1CCC/C1=C\c1ccccc1	45µM*	-15%	3%	-19%[11.4 µM]	-3%	-14%
Cc1ccc(S(=O)(=O)c2nc(S(C)(=O)=O)sc2N(C)Cc2ccccc2)cc1	u	x	0%	x	x	11%
O=C(Cn1ncc(Cl)c(Cl)c1=O)c1ccc(Cl)cc1	u	27%	3%	-29%	-52%	-6%
O=C(O)C1Nc2c(O)cccc2C2C=CCC12 (stereo not drawn)	8.9µM*	16%	u	u	u	u
O=C1CCCC2=C1C(c1ccccc1)C1C(=O)c3ccccc3C1=N2 (stereo not drawn)	-24%	1%	u	-45%	29%	1%
COc1ccccc1NC(=O)C1CCN(S(=O)(=O)c2cn(C)cn2)CC1	5%	x	-2%	x	x	-4%
CNC(=O)/C(C#N)=C\c1ccc(CNS(=O)(=O)c2ccccc2)o1	0%	15%	-6%	-12%	8%	-14%
COc1ccccc1NC(=O)N1CCOc2ccccc21	3%	x	3%	x	x	17%
SMILES	Sm TGR inh	RE007 growth inh	TbPYK inhibitor	AmpC no deterg	SARS PLpro yeast	AmpC inh detg
CC(=O)c1ccc(OC(=O)COc2ccccc2Cl)cc1	40µM*	4%	-1%	-14%	-2%	-7%
CCCCc1nn2c(=O)cc(COC(=O)c3ccc4c(c3)OCO4)nc2s1	-6%	x	0%	x	x	7%
CN(CCO)c1cc(N2CCCCC2)c2nonc2c1[N+](=O)[O-]	18µM*	14%	12%	-27%	1%	4%
COc1ccc(NC(=O)c2cccc3ccccc23)cc1	89µM*	2%	-1%	-30%	-7%	-18%
Nc1c(C(=O)NCc2ccco2)c2nc3ccccc3nc2n1Cc1ccc(F)cc1	11µM*	30%	-19%	0%	-5%	-11%
CC(=O)C1=C(C)OC(N)=C(C#N)C1c1ccco1 (stereo not drawn)	13µM*	-15%	-13%	-15%	-1%	0%
CCc1ccccc1NC(=O)c1ccc(Cn2nc(N3CCN(c4ccccc4)CC3)ccc2=O)o1	-1%	x	-8%	x	x	10%
COc1cccc(-c2nc(CS(=O)(=O)CC(=O)Nc3ccccc3C)c(C)o2)c1	-31%	-3%	1%	-2%	-11%	-5%
Cc1ccc(C(=O)Nn2c(O)c(C=C3N=c4ccccc4=N3)sc2=S)cc1	1%	-7%	3%	-20%	-1%	u
CCOC(=O)c1c(NC(=O)c2cc(-c3ccc(Br)cc3)on2)sc(C)c1C	0%	x	1%	x	x	0%
COc1cc(NC(=O)c2nn(C)c3c2COc2ccccc2-3)cc(OC)c1OC	32µM*	x	4%	x	x	4%
O=C1/C(=C/c2ccco2)SC(=S)N1c1cccnc1	14µM*	u	u	-36%	0%	-4%
Cc1ccc(Cl)cc1N1CCN(C(=O)c2ccc3c(c2)N(Cc2ccccc2F)C(=O)c2ccccc2S3(=O)=O)CC1	9%	x	0%	x	x	20%
CCC(=O)N(Cc1ccc(S(N)(=O)=O)cc1)C1CC(=O)N(c2ccc(OC)cc2)C1=O (stereo not drawn)	28µM*	-20%	-6%	u	-10%	-3%
O=C(CN1C(=O)COc2ccc(S(=O)(=O)N3CCOCC3)cc21)Nc1ccc(F)c(Cl)c1	1%	x	1%	x	x	-9%
Cc1cc(C)cc(NC(=S)NC2CC3CCCC(C2)N3C2CCCC2)c1 (stereo not drawn)	13µM*	-2%	-3%	1%	0%	7%
CCOP(=O)(OCC)C(NC(=O)c1ccccc1)C(Cl)(Cl)Cl (stereo not drawn)	33%	-4%	4%	3%	22%	2%
COc1cc(OC)c(NC(=O)C2CCN(S(=O)(=O)c3ccc4c(c3)oc(=O)n4C)CC2)cc1Cl	-3%	x	-2%	x	x	5%
O=C(NCc1ccccc1Cl)c1cc(=O)[nH]c2ccccc12	50µM*	-16%	-7%	-15%	-20%	-18%
